Each structure is given as a SMILES string. Where “and” joins values, the source holds several entries; their conditions need not be identical. Equal entries are not always repeated. Inconclusive results are not listed. A call without a number means that no potency is given here. Calls of active or inactive are those of the source. The call rests on the fitted dose curve; in most records, active means well fitted inhibition curve with a large enough effect in the repeat runs; inconclusive means weak or mixed curves; inactive means no such curve, though single readings can be large or run the other way.
Potency means the concentration at half of the fitted maximal effect.

A short description of this assay: qHTS assay to identify small molecule antagonists of the thyroid receptor (TR) signaling pathway (AID 743065). Further: nearly all actives have a fitted effect of over 55% in size. Conditions: GH3.TRE-Luc, T3-stimulated luciferase inhibition, 23.5 h; series mostly up to 70.3 µM. The text has this:
U.S. Tox21 Program National Center for Advancing Translational Sciences [NCATS] NIH Chemical Genomics Center [NCGC] U.S. Environmental Protection Agency [EPA] National Institutes of Environmental Health Sciences [NIEHS] National Toxicology Program [NTP] U.S. Food and Drug Administration [FDA] Tox21 Assay Overview: Thyroid receptor (TR), a nuclear hormone receptor, plays an important role in development, proliferation, differentiation, metabolism, brain function, and cardiovascular system. […] To profile the Tox21 10K compound library in TR signaling, a cell-based GH3-TRE-Luc assay (GH3.TRE-Luc cell line, developed by the laboratory of Dr. Albertinka J. Murk, Wageningen University) was used to measure the inhibition of TR. GH3 (rat pituitary tumor) cells stably expressing a TR activity sensor consisting of two TR response elements and a luciferase reporter gene.
Tox21 Assay Protocol Summary: GH3.TRE-Luc cells were dispensed at 1500 cells/4 uL/well into 1536-well white solid bottom plates using a Multidrop Combi dispenser (Thermo Fisher Scientific Inc., Waltham, MA). After the assay plates were incubated at 37 C for 4 hours, 23 nL of library compound or DMSO controls was transferred to the assay plates by a pintool station (Kalypsys, San Diego, CA), followed by addition of 1 ul of T3 (1 nM, final concentration in the wells) to stimulate TR transactivation. The assay plates were incubated at 37 C for 23.5 h, and then 1 uL of CellTiter-Fluor reagent (Promega, Madision, WI) of measuring cytotoxicity was added to each well using a Bioraptr Flying Reagent Dispenser (FRD) workstation (Beckman Coulter, Indianapolis, IN, USA). The plates were incubated at 37 C and 5% CO2 for additional 30 min, and fluorescence intensity was measured by a ViewLux plate reader (PerkinElmer, Shelton, CT). For measuring luciferase reporter gene activity, 4 uL of ONE-Glo Luciferase Assay reagent (Promega) was added to each well using a Bioraptr FRD (Beckman Coulter), followed by 30 min incubation at room temperature. The luminescence intensity of plates was recorded by a ViewLux plate reader (PerkinElmer, Shelton, CT).
In general terms: In qHTS, concentration-response curves come from the screen itself.
Regarding `C#CC(C)(C)NC(=O)c1cc(Cl)cc(Cl)c1`, the Potency entry was “inactive”.

Turning to `NCC(O)c1ccc(O)cc1` (stereo not given), the Potency result is “inactive”.

Turning to `COC(=O)NC(=S)Nc1ccccc1NC(=S)NC(=O)OC`, the Potency entry was “inactive”. For `CC(C)=C[C@@H]1[C@@H](C(=O)OCc2coc(Cc3ccccc3)c2)C1(C)C`, the Potency entry was “inactive”.

Take `CCOP(=S)(OCC)SCCSCC`: the Potency result is “inactive”. In the case of `CCC12COCN1COC2` it was “inactive”; in that of `CCCCOC(=O)c1ccccc1C(=O)OCCCC`, “inactive”.

As to `CC(Oc1ccc(Cl)cc1Cl)C(=O)O` (stereo not given), the Potency result is “inactive”. To `C=C(C)CCl` belongs “inactive”.

For the compound `CCCC1COC(Cn2cncn2)(c2ccc(Cl)cc2Cl)O1` (stereo not given), the Potency is 55.5 µM (active) and 54.5 µM (active).

As for `c1ccc(-c2ccccc2)cc1`, the Potency result was “inactive”. For `CCOP(=S)(OCC)Oc1cnc2ccccc2n1`, the Potency entry is “inactive”. For the compound `CCCCCOC(=O)c1ccccc1C(=O)OCCCCC`, the Potency entry was “inactive”. To `OC(O)C(Cl)(Cl)Cl` belongs “inactive”; to `O=C(NC(=O)c1c(F)cccc1F)Nc1cc(Cl)c(OC(F)(F)C(F)C(F)(F)F)cc1Cl` (stereo not given), “inactive”; to `CN(C)N=O`, “inactive”. Take `CCN(CC)c1ccccc1`: the Potency result is “inactive”. In the case of `c1ccc(OP(Oc2ccccc2)Oc2ccccc2)cc1` it was “inactive”. In the case of `CC(C)C1(C)N=C(c2nc3ccccc3cc2C(=O)O)NC1=O` (stereo not given) it was “inactive”; in that of `O=c1[nH]c2ccccc2c(=O)o1`, “inactive”; in that of `[N-]=[N+]=[N-]`, “inactive”. In the case of `COC(=O)c1ccccc1C(=O)OC` it was “inactive”.

For the compound `O=[N+]([O-])c1ccc([As](=O)(O)O)cc1`, the Potency result is “inactive”. As to `COP(N)(=O)SC` (stereo not given), the Potency result was “inactive”.

`O=[N+]([O-])c1ccccc1`: the Potency entry is “inactive”. For `Clc1ccccc1Cl`, the Potency entry was “inactive”. In the case of `CC(C)(C)OOC(C)(C)C` it was “inactive”. To `CC(C)N1C(=O)c2ccccc2NS1(=O)=O` belongs “inactive”; to `O=[N+]([O-])c1ccc(Oc2ccc(Cl)cc2Cl)cc1`, “inactive”.

With `Nc1c(Cl)c(Cl)nc(C(=O)O)c1Cl`, the Potency entry was “inactive”. To `COC(=O)NS(=O)(=O)c1ccc(N)cc1` belongs “inactive”. In the case of `CCC[N+](=O)[O-]`, the Potency result was “inactive”. `Cc1ccc([N+](=O)[O-])cc1C`: the Potency entry was “inactive”. To `CC(C)OC(=O)Nc1ccccc1` belongs “inactive”; to `O=NN1CCCCCCC1`, “inactive”. For `CN=C=S`, the Potency result was “inactive”.

With `CCN(CC)CCO`, the Potency entry is “inactive”.

`Cc1ccc(N)cc1N`: the Potency entry was “inactive”.

Regarding `Nc1ccc(Br)cc1`, the Potency entry is “inactive”.

Turning to `CCCN(CCC)N=O`, the Potency entry is “inactive”.

Source of the values: PubChem BioAssay (Tox21).
